# Assay results: PubChem BioAssay (Tox21)
# Records with an inconclusive call do not appear. A call without a number means that no potency is given here. Activity calls are given as the source filed them. Unless noted, the call rests on the fitted dose curve; in most records, active means well fitted curve in the direction sought with a large enough effect in the repeat runs; inconclusive means weak or mixed curves; inactive means no such curve, though single readings can be large; an effect the other way counts as inactive or inconclusive.
# Columns and labels:
# [1] = target: Estrogen receptor (Homo sapiens) (UniProt P03372); test: qHTS assay to identify small molecule antagonists of the estrogen receptor alpha (ER-alpha) signaling pathway (AID 743069; active means well fitted curve in the direction sought with a large enough effect in the signal ratio in the repeat runs, not every such curve was filed as active; the % refers to the signal ratio)
# Method in brief: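 Screening used a UAS-driven beta-lactamase reporter integrated into HEK293 cells expressing ER-alpha, stimulated with 17beta-estradiol alongside test compounds over 18 hr at 37C; signal came from LiveBLAzer B/G FRET fluorescence.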
# [2] = qHTS assay to identify small molecule antagonists of the estrogen receptor alpha (ER-alpha) signaling pathway - cell viability counter screen (AID 743074; calls by dose curve; further: nearly all actives have a fitted effect of over 45% in size)
# [3] = target: Estrogen receptor (Homo sapiens) (UniProt P03372); test: qHTS assay to identify small molecule agonists of the estrogen receptor alpha (ER-alpha) signaling pathway (AID 743075; calls by dose curve)
# [4] = target: Estrogen receptor (Homo sapiens) (UniProt P03372); test: qHTS assay to identify small molecule agonists of the estrogen receptor alpha (ER-alpha) signaling pathway using the BG1 cell line (AID 743079); further: nearly all actives have a fitted effect of over 20% in size; further: potency means the concentration at half of the fitted maximal effect
# [5] = qHTS assay to identify small molecule antagonists of the estrogen receptor alpha (ER-alpha) signaling pathway using the BG1 cell line (AID 743080; calls by dose curve;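 further: BG1 cells stimulated with 17beta-estradiol alongside compound; series mostly up to about 70 µM; nearly all actives have a fitted effect of over 25% in size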)
# Method in brief: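 BG1-Luc-4E2 cells (endogenous full-length ER-alpha, stable 4×ERE-luciferase) were starved 5 days in phenol-red-free medium with 10% charcoal-stripped FBS, plated 24 h, then given compound plus 17beta-estradiol for 21.5 h at 37 C; ONE-Glo luminescence read after 30 min.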
# [6] = qHTS assay to identify small molecule antagonists of the estrogen receptor alpha (ER-alpha) signaling pathway using the BG1 cell line - cell viability counter screen (AID 743081);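 further: compound given together with 17beta-estradiol as the ER stimulus; series mostly up to about 70 µM; nearly all actives have a fitted effect of over 45% in size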
# [7] = target: Aromatase (Homo sapiens) (UniProt P11511); test: qHTS assay to identify aromatase inhibitors (AID 743083); further: nearly all actives have a fitted effect of over 55% in size; further: potency means the concentration at half of the fitted maximal effect
# [8] = qHTS assay to identify aromatase inhibitors - cell viability counter screen (AID 743084);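 further: cells stimulated with testosterone during compound exposure; nearly all actives have a fitted effect of over 55% in size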
# [9] = qHTS assay to identify small molecule that activate the aryl hydrocarbon receptor (AhR) signaling pathway - cell viability counter screen (AID 743086);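 further: HepG2 liver cells carrying the AhR DRE luciferase reporter; series mostly up to about 70 µM; nearly all actives have a fitted effect of over 45% in size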
# Method in brief: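 HepG2-AhR-luc (HG2L7.5c1) cells, 4000/well, were preincubated 5 h at 37C, exposed to compound in qHTS format for 24 hr at 37C, then given CellTiter-Fluor for 30 min; viability was read as fluorescence in the reporter wells.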
# [10] = target: Peroxisome proliferator-activated receptor gamma (Homo sapiens) (UniProt P37231); test: qHTS assay to identify small molecule agonists of the peroxisome proliferator-activated receptor gamma (PPARg) signaling pathway (AID 743094; active means well fitted activation curve with a large enough effect in the signal ratio in the repeat runs, not every such curve was filed as active; the % refers to the signal ratio)
# Method in brief: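 Cell-based bla reporter, HEK293H background, PPARg-driven UAS. Pre-incubation 5 h, 37C, 5% CO2. Compound 17 h, 37C. Substrate 1 h RT; fluorescence.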
# [11] = target: Peroxisome proliferator-activated receptor gamma (Homo sapiens) (UniProt P37231); test: qHTS assay to identify small molecule antagonists of the peroxisome proliferator-activated receptor gamma (PPARg) signaling pathway (AID 743191; calls by dose curve; further: series mostly up to about 63 µM; nearly all actives have a fitted effect of over 30% in size)
# Method in brief: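 GeneBLAzer PPARg UAS-bla HEK293H cells carrying a UAS-driven beta-lactamase reporter were plated at 3000 cells/well, preincubated 5 h at 37C, then given compound for 17 h at 37C; LiveBLAzer B/G FRET substrate was read after 1 h at room temperature.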
# [12] = qHTS assay to identify small molecule antagonists of the peroxisome proliferator-activated receptor gamma (PPARg) signaling pathway - cell viability counter screen (AID 743194); settings: Potency: co-treated with 50 nM rosiglitazone; further: nearly all actives have a fitted effect of over 55% in size
# Method in brief: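 PPARg-UAS-bla HEK293H cells were plated, rested 5 h at 37 C, then treated with compounds plus rosiglitazone (50 nM final) for 17 h at 37 C; viability was then read by CellTiter-Glo luminescence after 30 min at room temperature.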
# [13] = qHTS assay for small molecule agonists of the antioxidant response element (ARE) signaling pathway - cell viability counter screen (AID 743203; calls by dose curve; further: nearly all actives have a fitted effect of over 55% in size)
# Method in brief: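 Measured in the same wells as the beta-lactamase ARE reporter, this read-out is CellTiter-Glo luminescence from HepG2 ARE-bla cells given compounds for 16 hrs.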
# [14] = qHTS assay for small molecule activators of the heat shock response signaling pathway - cell viability counter screen (AID 743209); further: nearly all actives have a fitted effect of over 50% in size
# Method in brief: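 Same-well multiplex: after 2.5 h room-temperature incubation with LiveBLAzer B/G substrate and fluorescence reading, CellTiter-Glo reagent was added to HSE-bla HeLa cells that had received compound for 5 h at 37 C; luminescence read after 30 min.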
# [15] = qHTS assay for small molecule activators of the heat shock response signaling pathway (AID 743210; active means well fitted activation curve with a large enough effect in the signal ratio in the repeat runs, with a control signal flat, not every such curve was filed as active; the % refers to the signal ratio;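 further: HeLa cells with beta-lactamase reporter driven by heat shock elements; series mostly up to about 63 µM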)
# Method in brief: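 Activation of heat shock element-controlled beta-lactamase expression is measured in HeLa cells by LiveBLAzer FRET fluorescence, with compound exposure lasting 5 h at 37 C and substrate loading 2.5 h at room temperature.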
# [16] = qHTS assay to identify small molecule agonists of the peroxisome proliferator-activated receptor delta (PPARd) signaling pathway - cell viability counter screen (AID 743211); further: nearly all actives have a fitted effect of over 55% in size
# Method in brief: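 Viability of GeneBLAzer PPARd UAS-bla HEK293H cells was assessed after 17 h compound incubation at 37C, using CellTiter-Glo reagent added after the reporter read and luminescence recorded 30 min later.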
# [17] = system: thyroid hormone receptor (rat, GH3 cells); test: qHTS assay to identify small molecule agonists of the thyroid receptor (TR) signaling pathway (AID 743066; calls by dose curve)
# [18] = target: Aryl hydrocarbon receptor (Homo sapiens) (UniProt P35869); test: qHTS assay to identify small molecule that activate the aryl hydrocarbon receptor (AhR) signaling pathway (AID 743085);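 further: HG2L7.5c1 human HepG2 liver cells with stably integrated DRE-driven firefly reporter; series mostly up to about 70 µM; nearly all actives have a fitted effect of over 15% in size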
# Method in brief: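 Steps: seed HepG2-AhR-luc cells; allow 5 h at 37C; pin-transfer test compound or vehicle; incubate 24 h at 37C; add viability dye (30 min, 37C) and read fluorescence; add luciferase substrate (30 min, RT) and read luminescence.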
# [19] = qHTS assay for small molecule agonists of the antioxidant response element (ARE) signaling pathway (AID 743202; active means well fitted activation curve with a large enough effect in the signal ratio in the repeat runs, not every such curve was filed as active; the % refers to the signal ratio; further: potency means the concentration at half of the fitted maximal effect)
# Method in brief: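 Steps: seed ARE-bla HepG2 cells (2,000/well); incubate 5 h at 37 C; add compounds by pin tool; incubate 16 h at 37 C; add FRET substrate; read fluorescence after 2 h at RT.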
# Sequence of Peroxisome proliferator-activated receptor gamma (Homo sapiens) (P37231 whole entry, looked up): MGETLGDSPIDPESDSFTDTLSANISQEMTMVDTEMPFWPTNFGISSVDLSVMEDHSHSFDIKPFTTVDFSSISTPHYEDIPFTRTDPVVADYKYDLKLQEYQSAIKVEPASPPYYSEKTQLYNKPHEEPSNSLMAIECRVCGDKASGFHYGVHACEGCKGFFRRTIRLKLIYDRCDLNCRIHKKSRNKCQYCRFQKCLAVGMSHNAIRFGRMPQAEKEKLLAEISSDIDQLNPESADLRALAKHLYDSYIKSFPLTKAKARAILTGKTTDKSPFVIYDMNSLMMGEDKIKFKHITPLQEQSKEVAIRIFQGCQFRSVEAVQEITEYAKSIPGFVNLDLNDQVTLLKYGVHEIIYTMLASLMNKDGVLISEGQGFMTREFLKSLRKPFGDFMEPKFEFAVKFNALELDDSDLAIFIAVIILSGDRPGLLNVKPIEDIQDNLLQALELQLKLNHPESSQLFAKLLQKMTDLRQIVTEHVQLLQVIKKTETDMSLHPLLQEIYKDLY
# Sequence of Aryl hydrocarbon receptor (Homo sapiens) (P35869 whole entry, looked up): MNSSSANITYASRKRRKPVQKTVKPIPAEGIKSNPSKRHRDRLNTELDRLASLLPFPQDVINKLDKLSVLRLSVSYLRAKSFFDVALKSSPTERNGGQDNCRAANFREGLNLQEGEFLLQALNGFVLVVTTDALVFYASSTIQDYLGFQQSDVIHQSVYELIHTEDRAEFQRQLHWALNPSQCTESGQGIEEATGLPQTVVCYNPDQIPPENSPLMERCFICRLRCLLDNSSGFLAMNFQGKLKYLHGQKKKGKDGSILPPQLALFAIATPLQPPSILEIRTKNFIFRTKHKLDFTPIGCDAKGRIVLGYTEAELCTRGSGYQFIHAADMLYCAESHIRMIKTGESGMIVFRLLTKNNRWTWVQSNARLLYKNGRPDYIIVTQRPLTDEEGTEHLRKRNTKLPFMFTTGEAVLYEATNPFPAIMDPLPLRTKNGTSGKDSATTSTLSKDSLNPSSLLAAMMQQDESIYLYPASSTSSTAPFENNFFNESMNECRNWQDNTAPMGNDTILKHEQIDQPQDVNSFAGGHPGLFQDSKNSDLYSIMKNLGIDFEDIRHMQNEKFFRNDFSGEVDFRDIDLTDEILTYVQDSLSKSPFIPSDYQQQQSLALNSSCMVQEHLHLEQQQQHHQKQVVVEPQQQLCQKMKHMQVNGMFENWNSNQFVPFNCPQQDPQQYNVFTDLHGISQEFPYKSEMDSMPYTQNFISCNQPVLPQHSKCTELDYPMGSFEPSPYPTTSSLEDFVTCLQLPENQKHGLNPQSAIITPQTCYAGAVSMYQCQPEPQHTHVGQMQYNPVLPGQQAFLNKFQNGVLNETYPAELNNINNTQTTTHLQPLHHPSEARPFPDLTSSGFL
# Sequence of Estrogen receptor (Homo sapiens) (P03372 whole entry, looked up): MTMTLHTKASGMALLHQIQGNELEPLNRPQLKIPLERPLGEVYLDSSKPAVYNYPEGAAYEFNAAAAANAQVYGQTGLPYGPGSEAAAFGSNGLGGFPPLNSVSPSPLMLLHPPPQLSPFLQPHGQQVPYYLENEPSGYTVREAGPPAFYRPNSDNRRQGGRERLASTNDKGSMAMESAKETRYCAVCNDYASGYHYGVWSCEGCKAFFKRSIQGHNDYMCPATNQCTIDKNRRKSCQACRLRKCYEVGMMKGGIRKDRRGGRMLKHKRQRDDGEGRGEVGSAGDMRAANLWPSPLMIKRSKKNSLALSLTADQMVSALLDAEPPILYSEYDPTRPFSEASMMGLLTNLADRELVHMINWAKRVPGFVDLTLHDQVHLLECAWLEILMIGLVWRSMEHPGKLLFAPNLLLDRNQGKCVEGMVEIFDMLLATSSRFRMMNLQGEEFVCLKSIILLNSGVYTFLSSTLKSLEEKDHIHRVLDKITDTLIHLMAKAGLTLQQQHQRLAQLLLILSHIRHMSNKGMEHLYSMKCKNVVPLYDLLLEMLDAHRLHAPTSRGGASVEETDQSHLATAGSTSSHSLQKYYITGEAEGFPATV
# Sequence of Aromatase (Homo sapiens) (P11511 whole entry, looked up): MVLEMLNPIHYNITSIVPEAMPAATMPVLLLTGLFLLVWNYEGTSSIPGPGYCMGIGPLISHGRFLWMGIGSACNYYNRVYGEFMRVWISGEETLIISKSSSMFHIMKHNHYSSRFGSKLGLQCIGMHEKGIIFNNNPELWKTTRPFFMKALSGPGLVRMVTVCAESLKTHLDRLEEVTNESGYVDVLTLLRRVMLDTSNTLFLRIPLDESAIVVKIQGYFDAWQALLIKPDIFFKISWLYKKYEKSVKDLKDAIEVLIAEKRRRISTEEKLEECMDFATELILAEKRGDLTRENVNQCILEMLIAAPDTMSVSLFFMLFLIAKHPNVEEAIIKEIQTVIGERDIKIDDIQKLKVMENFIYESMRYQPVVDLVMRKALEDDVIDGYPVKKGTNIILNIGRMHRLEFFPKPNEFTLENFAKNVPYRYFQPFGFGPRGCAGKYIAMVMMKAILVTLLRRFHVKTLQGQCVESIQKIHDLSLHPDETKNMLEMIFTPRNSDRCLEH
SMILES,Potency [1],Potency [2],Potency [3],Potency [4],Potency [5],Potency [6],Potency [7],Potency [8],Potency [9],Potency [10],Potency [11],Potency [12],Potency [13],Potency [14],outcome [15],Potency [16],Potency [17],Potency [18],Potency [19]
NC(=O)C(Cl)(Cl)Cl,inactive,inactive,inactive,68.9 µM (active),inactive,inactive,inactive,inactive,inactive,inactive,inactive,inactive,inactive,inactive,inactive,inactive,,,
O=S(=O)(O)C(F)(F)C(F)(F)C(F)(F)C(F)(F)F,inactive,,inactive,inactive,inactive,,,,,inactive,,,inactive,,inactive,inactive,inactive,inactive,
CC1Sc2c(C(=O)O)c(=O)c3cc(F)c(N4CCNCC4)cc3n21 (stereo not drawn),,,,,,,,,,,,inactive,inactive,inactive,inactive,inactive,,,inactive
CN1C(=O)C(O)N=C(c2ccccc2)c2cc(Cl)ccc21 (stereo not drawn),inactive,inactive,inactive,,,inactive,inactive,inactive,inactive,,,inactive,inactive,,,inactive,,inactive,
Clc1ccc(C2(Cn3cncn3)CC(Br)CO2)c(Cl)c1 (stereo not drawn),,inactive,inactive,,,inactive,17.1 µM (active),inactive,,inactive,inactive,inactive,inactive,,inactive,inactive,inactive,,inactive
O=C1C(=O)c2cccc3cccc1c23,inactive,,inactive,inactive,inactive,,inactive,inactive,inactive,inactive,,,inactive,,,,inactive,,
O=C(O)CC(Cl)C(=O)O (stereo not drawn),,inactive,,,,inactive,inactive,inactive,inactive,,,inactive,,inactive,inactive,inactive,,inactive,2.76 µM (active)
O=C(CBr)Nc1ccc(Cl)cc1C(=O)c1ccccc1F,,,,,,,,,,,inactive,inactive,inactive,inactive,inactive,,,,23.7 µM (active)
